This is one part of a sample in which hits are shown more often than they occur.
Algae TAG accum: inducers of TAG accumulation in Chlamydomonas, primary screen, qHTS, Chlamydomonas reinhardtii; Nile Red fluorescence, 72 h; calls only at 10 µM (by protocol); 0.84% of 44,000 active; AID 1159537, 2015; call rule not given here;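 also: hits raise Nile Red signal meaning more stored TAG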
Of the large screens only hits and unclear results are named; the others gave an inactive call.

C=CCn1c(SCC)nnc1-c1ccc([N+](=O)[O-])cc1	none
O=C(Nc1ccc(S(=O)(=O)N2CCCC2)cc1)c1ccccc1I	none
CC(C(=O)NC1CCCCCC1)N(c1ccccc1)S(C)(=O)=O (centres undefined)	none
COc1ccc(CC(=O)Nc2cccc(I)c2)cc1	none
O=C(Nc1ccc2nc(-c3ccccn3)c(-c3ccccn3)nc2c1)N1CCCC1	none
Cc1ccc(OCCCN2CCCC2)c(Br)c1	none
CCN1CCN(Cc2ccc(-c3ccccc3[N+](=O)[O-])o2)CC1	none
COc1ccc(N2CCN(Cc3ccsc3)CC2)cc1	Algae TAG accum active
Cc1cccc(OCCCCN2CCCCC2)c1	none
COc1ccc(CN2CCN(Cc3ccccc3F)CC2)c(OC)c1OC	none
CC(C)c1ccc(OCCOCCN2CCN(C)CC2)cc1	none
CN1CCN(CCCOc2ccc(OCc3ccccc3)cc2)CC1	none
COc1cc(C(=O)Nc2cccc(F)c2)cc(OC)c1OC	none
CCN(CC)CCN1C(=O)C(O)=C(C(C)=O)C1c1ccc(Br)cc1 (centres undefined)	none
O=C(Nc1cccc(Cl)c1Cl)C1COc2ccccc2O1 (centres undefined)	none
CCOc1ccc(OCCOCCN2CCN(C)CC2)cc1	none
CC(=O)N1CCN(C2CCC(C)CC2)CC1 (centres undefined)	none
Cc1ccc(NS(=O)(=O)c2ccc([N+](=O)[O-])cc2)cc1	none
CN1CCN(CCCOc2ccc(Br)cc2)CC1	Algae TAG accum active
OC(CNCCc1ccccc1)c1ccccc1 (centres undefined)	Algae TAG accum active
Cc1cc(I)ccc1S(=O)(=O)NCCCN1CCOCC1	Algae TAG accum active
Cc1cc(Cl)ccc1OCCN1CCNCC1	none
Cc1ccc(Cl)cc1N1CCN(CC(O)COc2ccc(F)cc2)CC1 (centres undefined)	none
c1ccc(OCCN2CCCC2)cc1	none
CCOc1ccc(C(=O)NCCC(=O)O)cc1	none
Cc1cc(OCC(O)CN2CCN(CCO)CC2)ccc1C(C)C (centres undefined)	Algae TAG accum active
CCc1ccc(N2CC(C(=O)Nc3c(C)cccc3Cl)CC2=O)cc1 (centres undefined)	none
O=C(Nc1ccccc1)c1cc(S(=O)(=O)N2CCCCC2)ccc1Cl	none
CN(C)c1ccc(C=C(C#N)c2nc3ccccc3[nH]2)cc1	none
COc1ccc2oc(-c3ccc(OC)c(OC)c3)cc(=O)c2c1	none
COc1ccc(CN2CCN(Cc3cc(OC)c(OC)cc3[N+](=O)[O-])CC2)cc1OC	none
CCCCNc1cc(C)nc(N2CCOCC2)n1	Algae TAG accum active
C/C=C(\C)CN1CCN(c2cc(C)ccc2C)CC1	none
Ic1ccc(OCCCN2CCOCC2)cc1	none
Cc1ccc(OCCCN2CCOCC2)c(C)c1	Algae TAG accum active
Cc1ccc(Oc2ccc(NC(=O)C3CCC(N4C(=O)C5C6C=CC(C6)C5C4=O)CC3)cc2)cc1 (centres undefined)	none
Cc1cccc(OCCCCN2CCOCC2)c1	Algae TAG accum active
CC1CCCN(C2CCN(Cc3ccccc3)CC2)C1 (centres undefined)	none
O=C(NCC(=O)N1CCN(c2ccccc2)CC1)C1CCCCC1	none
COc1cc(Cl)c(S(=O)(=O)NCCCN2CCOCC2)cc1Cl	Algae TAG accum active
CCN1CCC(NC(c2ccccc2)c2ccccc2)CC1	none
CNC(=O)CN(Cc1ccc(Br)cc1)S(=O)(=O)c1ccccc1	none
COc1cc(C(=O)Nc2ccc(Cl)cc2Cl)c([N+](=O)[O-])cc1OC	none
Cc1cccc(Cn2c(C(C)O)nc3ccccc32)c1 (centres undefined)	none
COc1cc([N+](=O)[O-])ccc1NC(=O)c1ccc(C)c(C)c1	none
Cc1ccc(CN2CCC(C(=O)N3CCN(c4cccc(C)c4C)CC3)CC2)o1	none
N#CCN(CC#N)C(=O)c1cccc(Br)c1	none
Cc1cc(OCCCCN2CCN(C)CC2)cc(C(C)C)c1	Algae TAG accum active
CCOc1ccc(Nc2cc(C)nc(N3CCOCC3)n2)cc1	none
COc1ccc(OC)c(CN2CCN(Cc3ccc(OC)c(OC)c3)CC2)c1	none
O=C(Nc1ccccc1[N+](=O)[O-])c1ccc(S(=O)(=O)N2CCCCC2)cc1	none
CCCC(=O)Nc1cccc(C(=O)Nc2ccccc2C(=O)O)c1	none
COc1ccccc1N1CCN(C2CCN(Cc3cccc(C)c3)CC2)CC1	Algae TAG accum active
Cc1nc2ccc(NC(=O)Nc3ccc(N4CCOCC4)cc3)cc2nc1C	none
Cc1ccc(OCCCCN2CCCC2)c(Br)c1	Algae TAG accum active
COc1cc(C)c(C)cc1S(=O)(=O)NCCN1CCOCC1	none
C=CCn1c(SCC(=O)O)nnc1-c1ccc([N+](=O)[O-])cc1	Algae TAG accum active
O=C(c1ccc2c(c1)OCO2)N1CCN(Cc2ccccc2)CC1	none
Nn1c(SCC(=O)NC23CC4CC(CC(C4)C2)C3)nnc1-c1ccc(Cl)cc1Cl	Algae TAG accum active
CCC(C)c1ccccc1OCCNC(C)C (centres undefined)	none
OC1(C#CCN2CCOCC2)CCCCC1	none
C/C(=C\C(=O)c1cccn(Cc2ccccc2)c1=O)c1cccn(Cc2ccccc2)c1=O	none
COc1ccc(S(=O)(=O)N(CC(=O)NC(C)C)c2cc(C)cc(C)c2)cc1OC	Algae TAG accum active
Cc1ccc2nc(NC(=O)C3CCCCC3C(=O)O)sc2c1 (centres undefined)	none
Cc1nc2ccc(NC(=O)Nc3ccc(N(C)C)cc3)cc2nc1C	none
COc1cccc(C(=O)Nc2cccc(-c3nc4cc(C)ccc4o3)c2C)c1	none
O=S(=O)(c1ccc(F)cc1)N1CCCN(S(=O)(=O)c2ccc(F)cc2)CC1	none
O=[N+]([O-])c1ccc(N2CCN(c3ncccn3)CC2)nc1	none
COc1cc(C(=O)Nc2ccc(-c3nc4ncccc4o3)cc2)cc(OC)c1OC	none
O=C(Nc1ncccc1Cl)C1c2ccccc2Oc2ccccc21	none

Screening results from PubChem BioAssay.
